Compound activity from PubChem BioAssay.
Only some compounds are listed: those with a hit (about 3.1% of all), similar ones and a draw of the others.
C2C12 statin: suppressors of simvastatin-induced myotoxicity in C2C12 myotubes; ATP luminescence, 48 h; scaled: DMSO 0, geranylgeraniol control 100; rescue of ATP level, % at 7.49 µM; 0.78% of 330,000 active;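 active = mean ATP rescue above about 67%, or every replicate alone reaching that limit, limit read from the data, passing the limit was not always enough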;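 also: myotubes were challenged with 10 µM simvastatin during compound exposure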
Rtt109 HAT inh: blocks Candida albicans Rtt109/Vps75 acetyltransferase activity; purified Rtt109/Vps75, ThioGlo CoA-SH fluorescence, 4 h; 0.16% of 330,000 active; inhibition, % at 34.9 µM; AID 540336; Q5AAJ8;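 active = inhibition of at least 50% in every replicate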
Target sequence (Q5AAJ8 whole entry, looked up): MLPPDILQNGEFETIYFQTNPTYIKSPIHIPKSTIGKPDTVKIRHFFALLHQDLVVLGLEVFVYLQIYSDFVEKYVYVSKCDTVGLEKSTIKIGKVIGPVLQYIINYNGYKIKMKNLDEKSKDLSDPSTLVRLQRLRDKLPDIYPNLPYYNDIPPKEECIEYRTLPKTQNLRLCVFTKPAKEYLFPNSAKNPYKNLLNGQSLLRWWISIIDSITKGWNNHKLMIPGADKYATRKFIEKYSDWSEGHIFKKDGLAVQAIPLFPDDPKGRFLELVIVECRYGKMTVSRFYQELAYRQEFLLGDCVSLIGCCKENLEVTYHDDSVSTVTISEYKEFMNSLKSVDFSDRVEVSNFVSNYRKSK
Wnt bcat act: activates Wnt/beta-catenin signaling in a reporter cell assay | activator, plate reader | activation, % at 9.35 µM | 1.2% of 300,000 active | AID 743398; in the data active = activation above about 30%, passing the limit was not always enough;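 also: 0% = neutral control wells and 100% = positive control wells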
esBAF inh: blocks esBAF chromatin remodeling in mouse ES cells; reporter increase, % at 12.5 µM; Bmi1-luciferase knock-in reporter, 24 h; 100% = twice the neutral-well signal; 2% of 350,000 active; in the data active = activation above about 40%;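 also: 0% = median of the plate's neutral control wells and 100% = double that signal; a rise in the Bmi1 reporter signal indicates esBAF inhibition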
MITF TRPM1 HTS: activators of MITF-driven TRPM1 promoter activity in SK-MEL-5 cells | SK-MEL-5 TRPM1-promoter luciferase, 24 h; % of positive control, neutral wells = 0 | 0.75% of 300,000 active | activation, % at 12.5 µM | AID 588334;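 active = mean activation of at least 80% with every replicate also reaching 80%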;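 also: 0% = neutral control wells and 100% = parthenolide positive control wells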
* = called active by the depositor; u = inconclusive; x = no result shown.

SMILES	C2C12 statin	Rtt109 HAT inh	Wnt bcat act	esBAF inh	MITF TRPM1 HTS
O=C(C[C@@H]1C[C@H]2c3cc(NC(=O)C4CCC4)ccc3O[C@H]2[C@@H](CO)O1)NCc1cccnc1	1	x	x	5	x
O=C(Nc1ccc(Cl)cc1)N[C@@H]1CC[C@@H](CCn2cc(-c3ccccc3F)nn2)O[C@H]1CO	-2	x	x	18	x
COc1cccc(OCc2nc3ccccc3c(=O)n2N)c1	x	-8	-3	47*	33
CCc1nc(SCC(=O)Nc2cc(C)on2)c2c(C)c(C)sc2n1	130*	0	x	0	-12
Clc1ccccc1-c1csc(Nc2cccnc2)n1	-9	-11	13	63*	31
Cc1cccc(C(=O)Nc2sc3c(c2C(=O)O)CCC3)c1	-23	2	12	u	21
CNC(=O)C[C@H]1CC[C@@H]2[C@H](COC[C@@H](O)CN2C(=O)Nc2cccc(OC)c2)O1	-5	x	x	-7	x
COCCn1c(N)c(C(=O)Nc2sc3c(c2C(=O)OC)CCCC3)c2nc3ccccc3nc21	99*	-3	x	3	16
C[C@@H]1CCCCO[C@@H](CN(C)S(=O)(=O)c2ccccc2)[C@H](C)CN([C@H](C)CO)C(=O)c2cc(NS(=O)(=O)c3cccs3)ccc2O1	x	x	x	-4	x
COc1ccccc1C1=NOC(COC(=O)c2ccc(Br)cc2)C1 (stereo not given)	-2	6	-12	-7	0
CC1(Cc2ccc(Cl)cc2)C(=O)Nc2ccc(-c3cccnc3)cc21 (stereo not given)	116*	x	-1	-16	x
CCCN(C)C[C@H]1OCCCC[C@@H](C)Oc2ccc(NC(=O)CCC(F)(F)F)cc2C(=O)N([C@H](C)CO)C[C@@H]1C	-7	x	x	4	x
Cc1cc(C)n(CC(=O)N/N=C/c2cc(Br)cc([N+](=O)[O-])c2O)n1	x	-1	-2	x	8
COc1ccc(C(=O)Cc2cc(OC)c(OC)cc2[N+](=O)[O-])c(OC)c1	-13	1	11	52*	30
Cc1ccc(NC(=O)c2ccc(OC(=O)CCN3C(=O)c4ccccc4C3=O)cc2)cc1	-27	1	46*	u	49
O=C(NC1CCCCC1)N[C@H]1CC[C@@H](CCNS(=O)(=O)c2ccccc2)O[C@H]1CO	0	x	x	1	x
C=CCn1c2ccccc2c(=O)c2cc(C#Cc3ccccn3)ccc21	-13	-1	26	70*	124*
Cc1ccc(-n2nnnc2CNC(=O)c2ccc(Br)o2)cc1C	-5	-7	-3	-1	3
CCN1[C@H](C(=O)OC)[C@@H](CO)[C@@H]2Cn3c(ccc(-c4cccc(OC)c4)c3=O)[C@@H]21	-1	x	x	-5	x
c1ccc(-c2cccc(-c3ccccc3)n2)cc1	-1	2	7	44*	51
CN1CCN(C(=O)C[C@@H]2CC[C@H]3[C@@H](COC[C@H](O)CN3S(=O)(=O)c3cccc(Cl)c3)O2)CC1	-11	x	x	-1	x
Cc1ccc2nc(-c3ccc(NC(=S)NC4CC(C)(C)NC(C)(C)C4)cc3)sc2c1	1	62*	-9	37	49
CCCC#Cc1cnc2c(c1)C(=O)N([C@H](C)CO)C[C@@H](C)[C@H](CN(C)C(=O)Nc1ccccc1OC)O2	8	x	x	2	x
COc1ccc(NC(=O)N(C)C[C@H]2OCc3cn(nn3)CCCC(=O)N([C@H](C)CO)C[C@H]2C)c(OC)c1	7	x	x	-2	x
CCc1noc(C)c1C(=O)OC(C)C(=O)c1c(C)[nH]c2ccccc12 (stereo not given)	-5	2	47*	5	-13
SMILES	C2C12 statin	Rtt109 HAT inh	Wnt bcat act	esBAF inh	MITF TRPM1 HTS
O=c1[nH]c2cc(Cl)ccc2n1-c1ccccc1	100*	-10	x	6	-4
C[C@H](CO)N1C[C@H](C)[C@H](CN(C)S(C)(=O)=O)OCCCC[C@H](C)Oc2ccc(NC(=O)Nc3ccc(F)cc3)cc2C1=O	x	x	x	-4	x
CCCc1cnc(N2CCN(C(=S)NC)CC2)nc1	7	0	40*	37	x
COc1cccc(S(=O)(=O)N[C@H]2CC[C@@H](CCn3cc(-c4ccccn4)nn3)O[C@H]2CO)c1	-4	x	x	7	x
COc1ccccc1/C=C/C=N/NC(=O)c1ccccn1	x	6	19	x	97*
CO[C@@H]1CN(C)C(=O)c2cc(NC(C)=O)ccc2OC[C@@H](C)N(C(=O)c2ccccn2)C[C@@H]1C	12	x	x	-9	x
Cc1ccc(S(=O)(=O)N(C)C)cc1NC(=O)CCc1ccccc1	x	-1	48*	x	-2
COc1ccc(CNc2ccc(Br)cc2)cc1	x	-14	43*	x	58
COc1cc(NC(=O)C(Cc2ccccc2)n2cccc2)cc(OC)c1 (stereo not given)	x	52*	-3	x	8
CCOc1ccc(CCNC(=O)c2ccc3nc(CC)c(CC)nc3c2)cc1	5	7	2	7	-10
